SMILES strings stand for the structures. The whole screen tested about 52,000 compounds, of which about 1,700 (3.3%) were called active. The sample holds actives, similar compounds and a random draw of the others, so the mix is not that of the screen. No stated cut-off is given here; in the data, active means survival mostly below about 52% (no sharp cut-off); inactive means mostly above about 56%.

Our source for the survival values is PubChem BioAssay AID463173 (ICCB-Longwood Screening Facility, Harvard Medical School, 2010).

This test has as its system Wild type. The test can be described thus: growth inhibition of S. aureus wild type versus tarO mutant, primary screen, teichoic acid synthesis inhibitors, RN4220, OD600 (AID 463173). The settings on record: S. aureus RN4220 wild type/DeltatarO growth, OD600, 18 h, hits give low values, screened at 18.75 µg/mL (by protocol).
On to `CCc1nn2c(=O)cc(COC(=O)c3cccc(NC(=O)CCc4ccccc4)c3)nc2s1`, for which the survival was 72% (inactive). `Cc1cc2c(cc1S(=O)(=O)NCc1ccc(F)cc1)OCC(=O)N2`: the survival is 82% (inactive).

Regarding `CCS(=O)(=O)Nc1ccc(-c2cn3ccsc3n2)cc1`, the survival is -1% (active).

As to `COc1cc2ccccc2cc1C(=O)Nc1cccc(-c2nc3cc(C)ccc3o2)c1C`, the survival was 75% (inactive). On to `CCN(CCCNC(=O)Cn1ncc2c([nH]c3ccc(C)cc32)c1=O)Cc1ccccc1`, for which the survival was 55% (inactive). Turning to `COc1ccccc1N1CCN(CC(O)COc2ccc(Cl)c(C)c2)CC1` (stereo not given), the survival was 66% (inactive). With `CCOc1ccc(CCNC(c2cccc(Cl)c2)c2nnc(-c3ccccc3)o2)cc1OCC` (stereo not given) the figure was 89% (inactive); with `Cc1ccc(-c2nc(C)c(CCNC(=O)C(=O)Nc3ccc(C)c(Cl)c3)s2)cc1`, 76% (inactive); with `CC1=C(c2ccc(C(C)C)cc2)S(=O)(=O)NC1=NCc1ccccc1Br`, 82% (inactive). As to `Cc1cc(SCC(=O)NCc2ccccc2)nc(=O)[nH]1`, the survival is 70% (inactive). As for `COc1ccc(OC)c(C2N=C(N)Nc3nc4ccccc4n32)c1` (stereo not given), the figure is 72% (inactive); as for `Cc1cc(Br)cc2c1N(Cc1ccccc1OC(C)C)C(=O)C2=O`, 26% (active).

As to `CS(=O)(=O)NCCc1csc2nc(-c3ccccc3)nn12`, the survival is -4% (active).

Regarding `COC(=O)c1sc2cccc(F)c2c1S(=O)(=O)Nc1cc(OC)cc(OC)c1`, the survival is 0% (active). With `Cc1cc(N(C)Cc2ccccc2)n2nc(-c3ccc(C(C)(C)C)cc3)nc2n1` the figure was 77% (inactive). As for `O=C(CSCc1ccccc1Cl)NCc1ccc(Cl)c(Cl)c1`, the figure is 148% (inactive); as for `O=C(CCn1ccc2cc(S(=O)(=O)N3CCCC3)ccc21)NCc1ccccc1F`, 83% (inactive). With `CCCCN(C)CCCNC(=O)C1CCN(S(=O)(=O)CCC)CC1` the figure was 77% (inactive); with `Cc1ccccc1-c1nc(NC(=O)CSc2ncnc3sc4c(c23)CCCC4)ns1`, 88% (inactive).

As for `Cc1ccc(-c2cc(C(=O)Oc3ccc(C#N)cc3)no2)cc1C`, the survival is 82% (inactive). As to `CCOC(=O)c1ccc2oc(=O)n(Cc3ccccc3)c2c1`, the survival was 68% (inactive). In the case of `COc1cccc(NC(=O)CSc2nnc(-c3cccc(OC)c3)o2)c1`, the survival is 90% (inactive).

Turning to `CC(=O)N1c2ccccc2C(C)(c2ccc(C)cc2)CC1(C)C` (stereo not given), the survival is -2% (active). With `COc1cccc(NC(=O)N(Cc2cn(C)c3ccccc23)C2CCCCC2)c1` the figure was 0% (active); with `N#CC(C#N)=C(N)/C(C#N)=C\c1ccc(-c2ccccc2)o1`, 129% (inactive); with `O=C(Cn1c(=O)oc2cc(S(=O)(=O)N3CCCC3)ccc21)NCc1ccc(Cl)cc1`, 138% (inactive). As for `COC(=O)c1ccc(Nc2ncnc3c2cnn3C)cc1`, the survival is 81% (inactive).

With `Cc1ccc(C(=O)NCC(c2ccco2)S(=O)(=O)c2cccs2)cc1C` (stereo not given), the survival was 99% (inactive). As for `CC(C)(C)c1ccc(Cn2c(Cc3ccccc3)nc3ccccc32)cc1`, the survival is -1% (active).

`CC1CCN(S(=O)(=O)c2ccc3c(c2)oc(=O)n3CC(=O)N2CCCCC2)CC1`: the survival is 76% (inactive). With `Cc1ccc(NC(=O)c2cccc(NC(=O)N3CCSc4ncccc43)c2)cc1F` the figure was 92% (inactive). With `COc1ccc(-c2cc(C(=O)Oc3cccc(C)c3C)c3ccccc3n2)cc1` the figure was 12% (active); with `COc1ccc(-c2noc(CCC(=O)NCc3ccc(C)cc3)n2)cc1`, 94% (inactive); with `COC(=O)c1ccc(Cn2nnc3sc4c(c3c2=O)CCC(C)C4)cc1` (stereo not given), 75% (inactive). Turning to `CCOc1cccc(C2c3c(oc4cc(C)c(C)cc4c3=O)C(=O)N2c2nc(C)c(C)s2)c1` (stereo not given), the survival is 71% (inactive). With `CCN(c1ccccc1)S(=O)(=O)c1ccc(NC(=O)c2nc(SC)ncc2Cl)cc1` the figure was 88% (inactive); with `CCn1cc(C(=O)NCc2ccc(C)cc2)c(=O)c2cc(S(=O)(=O)N3CCC(C)CC3)ccc21`, 128% (inactive); with `CCOC(=O)c1c(NC(=O)C(C)Oc2ccc(Cl)c(C)c2)sc2c1CCCC2` (stereo not given), 50% (inactive). For the compound `Cc1ccc(-c2[nH]c3ccccc3c2SCCNC(=O)c2ccc(S(=O)(=O)N3CCOCC3)cc2)cc1`, the survival is 81% (inactive). With `CCN1CCC(N(Cc2cccc(OC)c2)C(=O)Nc2cccc(C)c2C)CC1` the figure was -3% (active); with `Cc1ccc(-c2nc3ncccc3o2)cc1NC(=O)c1ccc(-c2ccc(Cl)cc2)o1`, 73% (inactive); with `Cc1cccc(OCCCn2c(CCNC(=O)C3CCCCC3)nc3ccccc32)c1`, 34% (inactive). With `CCOc1ccc(NC(=O)Cn2c(=O)n(Cc3ccc(C(=O)NCc4ccc5c(c4)OCO5)cc3)c(=O)c3ccccc32)cc1` the figure was 98% (inactive); with `Cc1cccc(NC(=O)c2sc3cccc(Cl)c3c2Cl)c1`, 6% (active). With `Cc1c(Cl)ccc2sc(N3CCN(C(=O)CS(=O)(=O)c4ccccc4)CC3)nc12` the figure was 124% (inactive). `COC(=O)c1scc(-c2ccc(C)cc2)c1S(=O)(=O)N1CCN(c2ccc(F)cc2)CC1`: the survival is -6% (active). `Cc1ccc2c(CC(=O)Nc3cccc(C(F)(F)F)c3)coc2c1`: the survival is 8% (active). As for `CC(=O)Nc1ccc(S(=O)(=O)NC2=NCN(C(C)C)CN2)cc1`, the figure is 143% (inactive); as for `Cc1ccc(Cn2c(CNS(=O)(=O)c3ccc(F)c(Cl)c3)nc3cccnc32)cc1`, 134% (inactive). As for `COCCNC(=O)c1cc(-c2cccc(Cl)c2)on1`, the figure is 136% (inactive); as for `Cc1ccc(NC(=O)CCC(=O)N2Cc3ccccc3Oc3ncccc32)cc1`, 22% (inactive); as for `CCS(=O)(=O)N1CC(=O)N(c2cc(C)ccc2C)C(C)(C(=O)NC2CCCCC2)C1` (stereo not given), 59% (inactive). With `COc1ccc(N2CC(NC(=O)c3ccc(S(=O)(=O)N4CCCC4)cc3)CC2=O)cc1` (stereo not given) the figure was 118% (inactive).

Consider `CCOC(=O)CN(Cc1ccccc1)C(C(=O)NC1CCCCC1)c1ccc(OC)cc1` (stereo not given), for which the survival is 20% (inactive). As for `O=C(CSc1ccc2nnc(CCNS(=O)(=O)c3ccccc3)n2n1)Nc1ccccc1C(F)(F)F`, the figure is 107% (inactive); as for `COc1cc2c(cc1OC)n(CC(=O)c1cc(C)ccc1C)c(=O)n1nc(CCn3nc(C)cc3C)nc21`, 71% (inactive). As for `COc1ccc(NC(=O)COc2ccc(S(=O)(=O)NC3CCCCC3)cc2)cc1OC`, the figure is 74% (inactive). As for `CCCOc1ccc(C(=O)Nc2sc3c(c2C(=O)OCC)CCCCC3)cc1`, the figure is 27% (inactive); as for `COc1cccc(C(=O)N2c3cc(C)ccc3C(C)(c3ccccc3)CC2(C)C)c1` (stereo not given), 1% (active). With `Cc1cc(C)n(CCc2nc3c4ccccc4nc(SCc4ccc(F)cc4)n3n2)n1`, the survival is 85% (inactive).

`O=C(Cn1c(=O)c2ccccc2n(CC(=O)Nc2ccccc2F)c1=O)NCCc1ccccc1`: the survival was 89% (inactive). With `CCCS(=O)(=O)c1ncc(Cl)c(C(=O)Nc2scc(-c3ccccc3)c2C(=O)OCC)n1` the figure was 4% (active); with `COc1ccc(C2C(C(=O)Nc3ccccc3)=C(C)Nc3c(C(=O)Nc4ccccc4)cnn32)cc1` (stereo not given), 134% (inactive); with `Cc1ccc(-n2ncc(C(=O)N3CCN(c4ncccn4)CC3)c2C2CCN(C(=O)OC(C)(C)C)CC2)cc1`, 71% (inactive). With `COc1cc(C)cc2oc(=O)c(CC(=O)NCCc3ccc(Cl)cc3)c(C)c12` the figure was 118% (inactive). With `CC(C)(C)NC(=O)c1ccc2nc(CCc3ccccc3)oc2c1` the figure was 65% (inactive); with `CCCCNC(=O)c1c(C)oc2ncn(CC(C)C)c(=O)c12`, 1% (active). Consider `CCSc1nc2c(c(=O)[nH]c(=O)n2C)n1CC(O)COc1ccc(Cl)cc1` (stereo not given), for which the survival is 161% (inactive). As for `COc1ccc(-c2csc3ncnc(Nc4cccc(OC)c4)c23)cc1`, the figure is 73% (inactive); as for `Cc1ccc(NC(=O)CN2CCCN(Cc3ccccc3Cl)S2(=O)=O)c(C)c1`, -1% (active); as for `CCc1ccc(N2CCn3c2nc2c3c(=O)n(C/C=C/c3ccccc3)c(=O)n2C)cc1`, 79% (inactive).

As to `COc1ccc(-c2cnc(NCc3ccc(C)cc3)n2C)cc1`, the survival is 108% (inactive). As for `CN1C(=O)C(CC(=O)NCC2CCCCC2)SC1=Nc1ccccc1` (stereo not given), the figure is 99% (inactive); as for `CC(C)CCNC(=O)Cn1cc(S(=O)(=O)Cc2ccc(F)cc2)c2ccccc21`, 91% (inactive). With `O=C(Nc1cccc(C(F)(F)F)c1)N1CC2CCCN2c2ccccc21` (stereo not given) the figure was 55% (inactive). For the compound `COc1ccccc1NC(=O)c1c(C)cc(C)nc1SCC(=O)Nc1ccc(C)c(C)c1`, the survival is 81% (inactive). With `CCc1cccc(C)c1Nc1c(-c2ccsc2)nc2ncccn12` the figure was 66% (inactive); with `COc1ccc(CNC(=O)CSc2c3c(nc4ccc(Cl)cc24)CCCC3)cc1`, 76% (inactive). As for `CC1CCN(C(=O)c2cc3n(n2)C(C(F)(F)F)CC(c2ccccc2)N3)C(C)C1` (stereo not given), the figure is 123% (inactive); as for `COc1ccc(C2C(=O)N(C3CCC(C)CC3)CC(=O)N2C2CCCC2)cc1OC` (stereo not given), -4% (active); as for `CCc1ccccc1NC(=O)c1cc(S(=O)(=O)NCCc2ccc(OC)c(OC)c2)ccc1F`, 0% (active). As for `CCOCCCNC(=O)C(c1ccccc1)N(Cc1ccc2c(c1)OCO2)C(=O)c1ccc(NC(C)=O)cc1` (stereo not given), the figure is 70% (inactive). Consider `COc1ccccc1C(=O)Nc1ccc2nc(SCC(=O)N(C)c3ccccc3)sc2c1`, for which the survival was 84% (inactive).

Consider `Cc1nn(CCC(=O)NCc2ccc(Cl)cc2)c(=O)c2nn(-c3ccccc3)c(C)c12`, for which the survival is -3% (active). With `CCOC(=O)c1cnc2ccc(OCC)cc2c1Nc1cc(Cl)c(OC)cc1OC` the figure was 60% (inactive). As for `O=C(CSc1c2c(nc3cc(Cl)ccc13)CCCC2)N1CCN(c2ccccc2)CC1`, the figure is 44% (inactive).

Turning to `Cc1cccc(C(=O)Nc2ccc(N3CC=C(c4ccccc4C)CC3)c(C(=O)O)c2)c1`, the survival was 66% (inactive).

Consider `COC(=O)c1sccc1S(=O)(=O)N1CCN(c2cccc(C)c2C)CC1`, for which the survival is 67% (inactive). As for `CCCC12CN3CC(CCC)(CN(C1)C3c1ccc(OC(C)C)cc1)C2=O` (stereo not given), the figure is 39% (inactive). For the compound `CCOc1ccc(NC(=O)CSc2nc3ccccc3nc2N2CCOCC2)cc1`, the survival was 112% (inactive).

`COc1ccccc1NC(=O)c1c(NC(=O)Cc2ccccc2)sc2c1CCC(C(C)(C)C)C2` (stereo not given): the survival is 102% (inactive). `Cc1ccc(C)c(CN2C(=O)C(O)(c3c[nH]c4ccccc34)c3ccccc32)c1` (stereo not given): the survival is 116% (inactive). As for `CN(C(=O)CSc1nc2ccc(NC(=O)c3ccccc3)cc2s1)c1ccccc1`, the figure is 77% (inactive). Turning to `Cc1oc(-c2ccc(Cl)cc2)nc1CN1CCCC(C(=O)NCc2ccccc2)C1` (stereo not given), the survival was 88% (inactive). As for `Cc1cccc(Cn2nnc3c(=O)[nH]c(C4CCCN(C(=O)c5ccc(C(C)(C)C)cc5)C4)nc32)c1` (stereo not given), the figure is 23% (inactive).
